Assay outcomes (PubChem)
Hits are enriched below; roughly 2% of the tested compounds scored in any of these assays.
Arbovirus anti: blocks arbovirus infection. arbovirus infection cell-based antiviral screen. inhibition, % at 10 µM. 200,000 compounds, 0.37% hits; in the data active = inhibition above about 30%
Hsp70 activator: Hsp70 transcriptional activation, primary screen | HeLa Hsp70 promoter luciferase reporter, luminescence; scaled: vehicle 0, proteasome-inhibitor control 100% | 200,000 compounds, 0.04% hits | AID 1203 | activation, % at 10 µM;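 active = activation above the mean across all tested compounds plus 3 SD, cutoff set per campaign, cut at about 5.5% in these data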;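 also: 100% = MG132 at 30 µM as the positive control and 0% = DMSO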
PKD1 inh: inhibitors of human PKD1 kinase. Q15139. PKD1 kinase fluorescence polarization assay. inhibition, % (test concentration not listed). 200,000 compounds, 0.056% hits; in the data active = inhibition above about 50%
HMGR II inh: inhibitors of class II HMG-CoA reductase from Enterococcus faecalis; AID 1066; purified E. faecalis HMGR, NADPH absorbance 340 nm kinetic; 190,000 compounds, 0.41% hits; inhibition, % at 10 µM;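 active = inhibition above a set limit, the median over all tested compounds plus 3 SD, cut at about 9.5% in these data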;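 also: enzyme runs in reverse so mevalonate oxidation gives rising NADPH absorbance; 0% = complete reaction with DMSO and 100% = background rate lacking mevalonate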
Wee1 degr inh: human Wee1 degradation inhibition, primary screen; reporter increase, % at 5 µM; 220,000 compounds, 1.2% hits; AID 1321; P30291; HeLa Luc-Wee1K328M stability, luciferase luminescence; 100% = proteasome inhibitor MG132 effect;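 active = activation above the mean of all tested compounds plus 3 SD, set per screening run, cut at about 8.8% in these data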;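 also: cells exposed to compound for 20 h before luminescence read; 0% = DMSO alone and 100% = MG132 at 30 µM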
Target sequence (P30291 whole entry K328M): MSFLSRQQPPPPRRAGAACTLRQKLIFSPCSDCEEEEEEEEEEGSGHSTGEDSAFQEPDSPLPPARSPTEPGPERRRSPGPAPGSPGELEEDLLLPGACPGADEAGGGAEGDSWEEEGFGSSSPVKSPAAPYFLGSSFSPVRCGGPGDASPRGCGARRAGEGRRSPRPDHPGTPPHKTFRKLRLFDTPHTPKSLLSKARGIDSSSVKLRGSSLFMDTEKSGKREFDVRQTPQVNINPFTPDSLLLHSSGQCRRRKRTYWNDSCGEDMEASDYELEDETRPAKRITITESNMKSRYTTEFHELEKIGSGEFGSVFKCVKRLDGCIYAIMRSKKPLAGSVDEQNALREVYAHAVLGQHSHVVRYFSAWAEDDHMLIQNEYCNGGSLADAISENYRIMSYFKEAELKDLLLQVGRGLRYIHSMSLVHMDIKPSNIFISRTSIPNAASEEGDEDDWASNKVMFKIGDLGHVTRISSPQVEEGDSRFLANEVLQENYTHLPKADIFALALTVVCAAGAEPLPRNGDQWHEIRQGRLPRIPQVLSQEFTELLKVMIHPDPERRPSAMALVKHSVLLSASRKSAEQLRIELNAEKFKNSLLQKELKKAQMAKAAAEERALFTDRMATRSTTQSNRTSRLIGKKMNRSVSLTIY
* hit, by the source's call; · = no result shown.

SMILES | Arbovirus anti | Hsp70 activator | PKD1 inh | HMGR II inh | Wee1 degr inh
C=CCC1Cc2c(cccc2[N+](=O)[O-])C(CC=C)N1 (configuration not stated) | -6.7 | -0.1 | 9.1 | -0.6 | 3.3
Cc1ccc(CN=C(Nc2ccccc2)NC2CCCCC2)cc1 | 4.1 | -0.1 | 3.8 | -2.9 | -1.4
O=C(COc1ccccc1C(=O)NCc1ccncc1)Nc1ccc(Br)cc1 | 18.5 | -0.2 | -6.7 | -7.2 | -0.7
Cc1ccc(-n2cc(S(=O)(=O)c3ccc(C)cc3)[nH]c2=O)cc1 | 7.8 | 0.0 | 8.1 | 0.2 | 0.3
O=C(CSc1nc2ccccc2c(=O)n1NC(=O)c1ccccc1)c1ccc(Cl)cc1 | -15.3 | -0.2 | 2.5 | -1.4 | 9.3*
O=[N+]([O-])CC(=Nc1ccc(F)cc1)N/N=C\c1oc(O)c2ccccc12 | · | · | · | · | -1.7
Cc1ccc(CSCC(=O)NCc2ccco2)cc1 | -4.4 | -0.1 | 11.0 | -5.7 | 2.2
C=CCN(CC=C)C(=S)NC(=O)Cc1cccc2ccccc12 | 56.0* | -0.3 | -8.0 | 4.2 | -0.1
COc1ccc(C(=O)NCC(C)(C)SCc2c(C)cc(C)cc2C)cc1 | 46.2* | -0.5 | -2.2 | -0.8 | 0.0
C=CCn1c(O)c(N=NC(=O)c2cccnc2)c2cc(Br)ccc21 | · | · | · | · | 1.8
O=C(Nc1ccc(S(=O)(=O)Nc2ccccc2)cc1)C1COc2ccccc2O1 (configuration not stated) | -7.2 | -0.5 | -4.7 | 14.9* | 3.2
O=C(CCSc1ccccc1)Nc1nnc(-c2cccs2)o1 | 3.2 | -0.1 | 2.3 | -2.8 | 9.5*
Cc1ccc(C(=O)/C=C/c2ccc(-c3ccc(C)cc3)o2)cc1 | 5.0 | -0.1 | -4.2 | -2.1 | 2.1
CC12CC3(C)CC(C)(C1)CC(C(=O)NCC(=O)O)(C2)C3 | -1.7 | 0.0 | 0.1 | 1.2 | 0.4
O=C(COc1ccccc1)Nc1ccc(Cl)cc1Cl | -6.2 | -0.3 | -9.4 | -1.4 | -0.5
O=C(CSc1nc2ccccc2c(=O)n1NC(=O)c1ccccc1)c1ccccc1 | -2.0 | 0.3 | -8.5 | 1.4 | 4.4
CC(=O)Nc1ccccc1NC(=O)c1ccc(C)c(C)c1 | -1.6 | -0.1 | 0.3 | -5.2 | -2.3
COc1ccccc1CNC(=O)CSc1ccsc1[N+](=O)[O-] | -5.6 | -0.2 | -2.3 | -1.6 | 9.2*
CC(=O)NC1C(=O)N=C(SCC(=O)Nc2sc3c(c2C#N)CCCCCC3)NC1=O (configuration not stated) | 15.5 | -0.1 | -5.3 | 9.8* | -1.8
Clc1ccc(-c2ccc(SCc3ccccn3)nn2)cc1 | -4.8 | 0.1 | -2.4 | -4.9 | 10.1*
O=C(CSc1ncnc2ccccc12)NCC(=O)c1ccccc1 | -0.8 | -0.2 | 4.2 | -0.9 | 10.3*
CCN(CC)S(=O)(=O)c1ccc(C(=O)NC(=S)N(CCC#N)Cc2cccnc2)cc1 | 7.0 | 0.3 | 1.1 | -6.2 | 6.3
Nc1nc(-c2ccccc2)c(-c2ccc([N+](=O)[O-])cc2)s1 | 33.2* | -0.1 | 1.5 | -10.6 | -1.6
CC(C)n1c(NCc2cccs2)nc2ccccc21 | 10.7 | -0.4 | -12.7 | 2.6 | 8.8*
COc1cccc(C(=O)Nc2cccc(C(=O)NC3=NN(c4c(Cl)cc(Cl)cc4Cl)C(=O)C3)c2)c1 | 34.4* | 0.1 | -3.4 | 0.6 | -1.5
SMILES | Arbovirus anti | Hsp70 activator | PKD1 inh | HMGR II inh | Wee1 degr inh
COc1ccc(CCNC(=O)Cn2c([N+](=O)[O-])cnc2C)cc1OC | -2.2 | -0.2 | -4.4 | -2.9 | 10.8*
CCC1CCCCN1C(=S)Nc1cccc(S(=O)(=O)N(C)C)c1 (configuration not stated) | 2.4 | -0.4 | -2.2 | -4.6 | 5.7
COc1ccccc1C(=O)NCC1CCN(c2ccc(S(=O)(=O)N3CCOCC3)cc2)CC1 | 44.8* | -0.4 | 4.5 | -5.9 | 2.3
CCCN=C(C)C1=C(O)c2ccccc2C1=O | -2.5 | 0.7 | -21.5 | -2.3 | 9.1*
COC(=O)c1ccc(NC(=O)Nc2ccccc2F)cc1 | 2.8 | 0.1 | -9.1 | 16.9* | 6.7
CCOc1ccccc1C1N=C(c2ccc(OC)cc2)CC(c2ccccc2O)N1 (configuration not stated) | 7.4 | 0.3 | -2.8 | -1.5 | 5.6
O=C1NC(=S)S/C1=C\c1ccc(SCc2ccccc2)o1 | -2.0 | -0.1 | 4.8 | 6.5 | -2.1
Cc1nc(-c2ccccn2)nc(SCC(=O)c2ccccc2)c1Cl | · | · | · | · | -0.3
O=C(NC(=S)NC(c1ccccc1)c1ccncc1)c1ccccc1 (configuration not stated) | 7.4 | -0.4 | -4.0 | -6.9 | 0.1
Cc1cccc2c1nc(-c1ccccc1)n1nnnc21 | 54.8* | 0.0 | -2.9 | -2.4 | -2.2
Cc1nnsc1C(=O)NNc1ccc(Cl)cc1 | · | · | · | · | -0.4
O=C(C1=C[C@H](c2coc3ccccc3c2=O)C[C@H](OCCCCO)O1)N1CCN(Cc2ccc3c(c2)OCO3)CC1 | -10.0 | 0.2 | 8.8 | 0.3 | -1.5
CC(C)OCc1c(C(=O)Nc2nccs2)oc2ccccc12 | 18.6 | -0.3 | 3.9 | -2.5 | 10.6*
CCC1CSC(Nc2ccc(C(=O)/C=C/c3ccc(OC)c(OC)c3)cc2)=N1 (configuration not stated) | -32.1 | -0.3 | -0.3 | -4.8 | 0.3
CCN(CC)S(=O)(=O)c1csc(C(=O)OCC(=O)c2ccccc2)c1 | 3.8 | -0.3 | 0.3 | 0.7 | -3.1
O=C(O)c1ccccc1Sc1c([N+](=O)[O-])cc(C(F)(F)F)cc1[N+](=O)[O-] | 30.9* | -0.3 | -4.1 | 6.3 | -0.8
CC(=O)c1ccc(N2C(=O)C3C(C2=O)C(C(=O)c2ccc(Cl)cc2)N2CCCC32)cc1 (configuration not stated) | 7.5 | -0.4 | -0.8 | -8.1 | 10.8*
Cc1nnc(NC(=O)c2cc3n(n2)C(C(F)(F)F)CC(C2CC2)N3)s1 (configuration not stated) | 4.2 | 0.0 | -4.0 | -4.1 | 1.3
Cc1ccc(OC(=O)c2sc(Cl)nc2C)cc1C | -6.8 | -0.6 | 1.9 | -2.8 | -0.8
O=C1CC(c2ccccc2)CC(O)=C1C=NCc1ccccc1Cl (configuration not stated) | -17.4 | 1.6 | -3.3 | -0.4 | 9.3*
CC(C)(C)c1ccc(NC(=O)Nc2ccc(F)cc2)cc1 | -1.0 | 0.0 | 1.9 | -2.8 | 9.6*
O=C(NCCCO)Nc1ccc2nc(-c3ccco3)c(-c3ccco3)nc2c1 | 33.4* | -0.4 | 2.2 | -7.0 | -1.4
COc1cc(/C=C2\COC/C(=C\c3cc(OC)c(OC)c(OC)c3)C2=O)cc(OC)c1OC | · | · | · | · | 127.1*
Cc1ccc(S(=O)(=O)Cn2nnnc2CN2CCOCC2)cc1 | 5.7 | -0.3 | 3.9 | -4.4 | 10.7*
O=C(Nc1ccc(CN2CCOCC2)cc1)c1cc2ccccc2o1 | 3.1 | 0.0 | -3.7 | 0.1 | 10.3*
O=[N+]([O-])c1ccc(N2CCN(C(=S)Nc3ccc(F)cc3F)CC2)cc1 | -0.5 | -0.1 | -6.5 | -3.6 | 9.2*
